Screens deposited in PubChem by National Center for Advancing Translational Sciences (NCATS).
This is one part of a sample in which hits are shown more often than they occur.
KDM5B inh – inhibitors of human KDM5B histone demethylase; KDM5B demethylase, FDH-coupled NADH fluorescence (FDH is formaldehyde dehydrogenase); hit rate 2.6% among 220,000; Potency, µM (titrated, usually from 57.7 µM), hits mostly inhibitors; Q9UGL1; active = well fitted inhibition curve with a large enough effect; also: 0% is about no effect; nearly all actives have a fitted effect of over 70% in size
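Measured: NADH fluorescence change, 30 min, RT. System: KDM5BΔAP 200 nM final, H3K4me3 peptide, α-KG, Fe(II), ascorbate, NAD⁺ plus FDH, pH 7.5 HEPES. Compounds: titrated, 10 min pre-incubation with enzyme.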
The depositor's hits bear a star; i = inactive. Potency is read from the fitted curve at half-maximal effect.

SMILES	KDM5B inh
Cc1ccc(CN2C(=O)CS(=O)c3ccc(C(=O)NCc4ccccc4)cc32)cc1 (configuration not stated)	i
CCC1c2nccn2CCCN1C(=O)CCc1c(C)noc1C (configuration not stated)	i
C=CCNC(=O)C1CCN(C(=O)N2CC3CC(C2)[C@H]2CCCC(=O)N2C3)CC1 (some centres not stated)	i
Cc1cc2nc3n(c(=O)c2n1CC(=O)NC1CCC(C)CC1)CCCCC3 (configuration not stated)	i
C1=C(c2cc(-c3cccc4[nH]ccc34)cn3cncc23)CCOC1	25µM*
O=C(NCc1c[nH]c2ncccc12)c1cccc2[nH]ccc12	35µM*
COCCn1ccc2c(C3=CCOCC3)nc(-c3cccc4cn[nH]c34)cc21	35µM*
Cc1ccc(-c2ccc3nnc(CNC(=O)c4ccc(F)c(F)c4)n3n2)cc1	28µM*
Cn1cc(-c2ccc(F)c(Cl)c2)c2nc(CN3CC[S+](=O)([O-])CC3)cn2c1=O	i
O=c1[nH]c(N2CCOCC2)nc2c1CCN(Cc1ccc(F)c(Cl)c1)CC2	i
Cc1ccc(C(C)NC(=O)C2(c3cccc(F)c3)CCOCC2)s1 (configuration not stated)	i
N#Cc1ccnc(N2CCN(C(=O)Nc3ccc(F)cc3)CC2)c1	i
CCN(C)C(=O)CCc1c(C)nn(-c2cccc(C)c2)c1Oc1ccc(F)cc1F	32µM*
O=C(NCc1ccc(-c2ccccc2)cc1)[C@H]1CCC[C@H](O)C1	i
O=C(NCc1cccc(C(F)(F)F)c1)C1CN(c2cccc(Cl)c2)C(=O)N1 (configuration not stated)	i
COc1cccc(NC(=O)N2CC[C@@H](CC(=O)O)[C@@H](CC3=NCCc4cc(OC)c(OC)cc43)C2)c1	i
Cc1nccn1CCCC(=O)N[C@@H]1CCOC[C@H]1OCC(=O)O	i
CC(C)C[C@@H]1N[C@H](C(=O)N2CCOCC2)Cc2cn(Cc3ccncc3)c3cccc1c23	i
O=C1c2cnc(-c3cccc(O)c3)nc2OCCN1c1cccc(C(F)(F)F)c1	i
COc1ccc(CCc2nc3nccc(-c4ccc(F)cc4)n3n2)cc1OC	i
CN1CCN(c2nc3ccccc3nc2C(C#N)C(=O)NCc2ccccc2)CC1 (configuration not stated)	i
CCCCOc1ccc2c(-c3ccccc3)cc(=O)oc2c1C	i
CN(C1CCOCC1)C1CCN(C(=O)c2ccccn2)CC1	i
O=C(Cn1ccn2nc(-c3ccc(F)cc3)c(CO)c2c1=O)NCc1ccccc1Br	22µM*
O=C(Nc1nc(-c2ccc(-c3ccccc3)cc2)cs1)C1CCN(C(=O)c2ccoc2)CC1	i
SMILES	KDM5B inh
Cc1ccc(C(=O)N2CCn3c(nnc3-c3ccc(Cl)cc3)C2)cc1	i
CCCC(=O)Nc1oc2c(C)cccc2c(=O)c1-c1ccc(OC)cc1	i
NC(=O)c1cccc(C(=O)NC2CCCc3ccccc32)c1 (configuration not stated)	i
O=C(Nc1cccc(F)c1)N1CCC(CCNC(=O)C2(c3ccccc3)CC2)CC1	i
COc1ncccc1-c1cnc2n[nH]c(-c3ccccc3C)c2n1	40µM*
COc1ccc(-c2cn(C)c(=O)n3cc(CN4CC[S+](=O)([O-])CC4)nc23)cc1OC	35µM*
COc1ccc(C(=O)Nc2ccc(-c3nnc4n3CCCC4)cc2)cc1	i
CCOCCn1cnc(-c2ccccc2)c1-c1ccccc1OCC(N)=O	i
COC(=O)c1c(C)[nH]c(-c2csc(NC3CC3)n2)c1C	i
COc1ccc(CN2Cc3[nH]cnc3C[C@H]2C(=O)NC2CCCCC2)c2ccccc12	35µM*
CC(C)C[C@H](NC(=O)NCCc1ccccc1F)C(=O)O	i
COc1cccc(-c2ccc(C(=O)NCCCn3ccnc3C(C)C)cn2)c1	28µM*
Cc1cc(C)c2oc(=O)cc(CN3CCC(C(N)=O)CC3)c2c1	i
CC(C)c1nc2c(c(-c3ccc(Cl)cc3)n1)CCN(Cc1cccc3ccccc13)CC2	56µM*
Cc1nc(-c2ccccc2F)sc1C(=O)N1CCC(C(=O)O)CC1	i
COc1cc(CN(CC2CCCO2)C(=O)COc2ccc(Cl)cc2Cl)cc(OC)c1OC (configuration not stated)	i
COc1ccc(OCCNC(=O)c2ccc3[nH]c(C)c(C)c3c2)cc1	i
COc1ccc(C2CC(c3ccccc3NS(=O)(=O)c3ccccc3)=NN2C(C)=O)cc1 (configuration not stated)	i
COc1ccc(-c2noc(C(=O)O)c2[C@@H](C)NC(=O)Cc2ccccc2)cc1	i
COCCCn1c(C)cc(C(=O)COC(=O)Cc2nn(C)c(=O)c3ccccc23)c1C	i
Cc1noc(-c2ccco2)c1C(=O)NCc1cccc(Cl)c1	i
CN(C)C(=O)CN1CCN(C(C(=O)O)c2cn(C)c3cc(C(=O)O)ccc23)CC1 (configuration not stated)	i
CCSc1ncc(-c2c(-c3ccccc3)ncn2CC[C@@H](C)CO)cn1	14µM*
COC(=O)CNC(=O)c1nc(-c2ccc(Cl)cc2)c2ccccn12	20µM*
COc1ccc(OCCOC(=O)c2cc(=O)c3cc(Cl)ccc3o2)cc1	i
SMILES	KDM5B inh
Cc1nc2c(cnn2C(C)C)cc1C(=O)N(C)Cc1ccc(Cl)cc1Cl	i
COc1ccc2cnn(CC(=O)Nc3cccc(Cl)c3)c(=O)c2c1OC	i
O=C(Nc1ccccc1F)Nc1c(NC2CCCC2)c2ccccc2oc1=O	i
CCC(=O)Nc1ccc(C2(C(=O)N3CCN(c4ccccc4)CC3)CCC2)cc1	i
CCCNC(=O)N1CC(Oc2cccc(-c3nc(-c4ccccc4)no3)c2)C1	i
O=C(CSc1nc2ccccc2c(=O)n1CC1CCCO1)Nc1ccc2[nH]c(=O)[nH]c2c1 (configuration not stated)	i
